Laboratory results taken from ChEMBL document CHEMBL3988442, “University of Dundee, Small-Polar-MMV Screening Library” (2021).
About 900 (1.7%) of roughly 53,000 compounds showed an effect of 50% or more. The list comes from a sample in which strong results are over-represented; it also holds similar structures and randomly drawn compounds.

Tested on: Mycobacterium tuberculosis
Assay: Cornell - Phenotypic assay to identify agents that inhibit growth of Mycobacterium tuberculosis
Assay type: functional
Design: scale not given: direction of the effect not stated beside the values
Settings: 10 mM as filed; unlikely as a test dose

Row | Compound | Percent Effect [%]
1 | CCCNC(=O)Nc1ccc2c(c1)N(S(=O)(=O)CC)CC2 | 11.66
2 | CCCn1ncc(-c2ccnc(NC3CCCc4ccccc43)n2)c1C (centres undefined) | 50.48
3 | CCC(CO)NCc1ccc(-c2ccc(F)cc2)o1.Cl (centres undefined) | 35.55
4 | CCOC(C)c1nc(Cn2cc(-n3cccc3)cn2)cs1 (centres undefined) | 56.69
5 | O=C(O)C(F)(F)F.O=C1COC2(CCN(Cc3nccs3)CC2)CN1c1ccccc1 | 8.785
6 | CC1=N[C@@]2(CC[C@@H]3CN(C(=O)NCc4ccccc4C)C[C@@H]32)C(=O)N1 | 15.83
7 | Cc1nn(C)c2nc(-c3ccccn3)nc(NCCCOC(C)C)c12 | 64.07
8 | COCCNC(=O)CSCc1nc(O)c2cc(C(C)C)sc2n1 | -18.87
9 | COc1ccccc1C1(CNc2nnc(C)c(C)c2C#N)CCCC1 | 86.76
10 | COc1ccc(CNCCc2ccn(-c3ccccc3)n2)cc1O | 107.6
11 | COCCC1(CNC(=O)Nc2ccc(-n3ccnn3)cc2)CCC1 | 75.09
12 | NC(=O)CN(Cc1ccc(Br)cc1)C(=O)c1ccccn1 | -15.26
13 | CN(C)CCN1C(=O)CCC12CCCN(C(=O)c1ccncc1F)C2.O=C(O)C(F)(F)F (centres undefined) | -23.79
14 | N#CCCCn1nnnc1Cc1ccc(Br)cc1 | 19.45
15 | Cc1cc(C)n(CCNCc2cc(-c3ccc(Cl)cc3)c[nH]c2=O)n1 | -2.359
16 | C[C@@H]1CN(C2CCN(c3ccccc3F)CC2)C[C@]1(C)O | -0.763
17 | Cc1nc(CN2C[C@H]3C[C@H](C(=O)NCC4CC4)N(C)[C@H]3C2)cs1.O=C(O)C(F)(F)F.O=C(O)C(F)(F)F.O=C(O)C(F)(F)F | -25.01
18 | O=c1[nH]c(CCN2CCCC(Cn3cncn3)C2)nc2ccccc12 (centres undefined) | 33.45
19 | CN(Cc1nc2ccccc2n1C)C(=O)CCc1cscn1 | 3.18
20 | Cc1nn2cc(CNc3nccc(CCC(F)(F)F)n3)nc2s1 | 14.28
21 | CCc1ncc(CN[C@@H]2CCCN(C(C)=O)[C@H]2c2ccc(C)s2)cn1.Cl | 15.97
22 | CCN(CC)C(=O)Nc1ccc(N2CCSCC2)cc1C | 107.3
23 | Cc1cc(C(=O)N2CCc3c(CN(C)C(C)C)n[nH]c3C2)[nH]n1 | 21.29
24 | c1ccc(CN2CCC(CCNc3ncnc4c3CCNCC4)C2)cc1 (centres undefined) | 21.24
25 | Cc1nn2c(=O)/c(=C\c3cccs3)sc2nc1=O | 10.56
26 | O=C(NCCc1coc(-c2ccc(F)cc2)n1)NC1CC1 | 9.97

Row | Compound | Percent Effect [%]
27 | CCS(=O)(=O)N1C[C@@H](C(=O)NC(C)C)[C@@]2(Cc3ccccc3C(=O)N2)C1 | 50.91
28 | CC(C)CN1CCC(c2nc3ccc(NC(C)C)cn3n2)CC1.O=C(O)C(F)(F)F.O=C(O)C(F)(F)F | 2.767
29 | Cc1ccc(-c2nnc(CN3CCN(c4ccccn4)CC3)o2)cc1 | -16.82
30 | O=C(O)C(F)(F)F.c1cncc(-c2ccc3c(c2)C2(CC3)CCN(c3nncs3)CC2)c1 | 85.45
31 | CCN1CCCC1CNC(=O)Cc1c(C)n[nH]c1-c1ccc(OC)cc1 (centres undefined) | 17.71
32 | CCOCC(O)CN1CCN(C(=O)c2ccsc2)CC1 (centres undefined) | 106.2
33 | Cc1noc(C(C)N2CCN(CC(=O)N3CCOCC3)CC2)n1 (centres undefined) | -22.01
34 | CN1C(=O)C2(CC(=O)Nc3[nH]ncc32)c2cc(F)ccc21 (centres undefined) | 1.042
35 | O=S(=O)(NC1CCCCC12OCCO2)c1cc(Cl)cc(Cl)c1 (centres undefined) | 16.3
36 | COc1cccc(NC(=O)NCC2CCCN(C3CCOCC3)C2)c1 (centres undefined) | -9.956
37 | COCc1nc2cc(NCc3ccc(C)o3)ccc2o1 | 107.3
38 | CC(C)(O)CN1CCN(C(=O)c2cc3ccccc3c(=O)[nH]2)CC1 | 11.41
39 | Cc1cc(CN(C)Cc2csc(-c3ccc(C(C)C)cc3)n2)no1 | 47.23
40 | Cn1nnc(NCc2ccc(-c3ccc(Br)cc3)o2)n1 | 60.92
41 | O=C1NC2(CCN(CCc3ccccc3)CC2)CC1c1ccccc1 (centres undefined) | 19.15
42 | Cc1c(C(=O)N2CCN(c3ncccn3)CC2)n(C)c2ccc(Cl)cc12 | 45.95
43 | CC(C)CCc1n[nH]c(C(=O)O)c1Br | 50.18
44 | O=C1C(Sc2nnnn2C2CC2)CCN1c1ccccc1F (centres undefined) | -21.88
45 | COC(=O)COn1c(OC)nc2ccccc2c1=O | 32.68
46 | Cc1cc(NS(=O)(=O)c2ccccc2F)ccc1-n1cccc1C(=O)O | 63.88
47 | CC(C)[C@H](NC(=O)N1CCN(c2ccc(Cl)cc2)CC1)C(=O)NC1CC1 | 4.583
48 | Cc1ccc(CN2CCCC(c3cnccn3)C2)s1 (centres undefined) | 14.09
49 | N#Cc1cccnc1N1CCC(OCCc2ccccc2)CC1 | 33.41
50 | CN(C)CC1CN(c2cnc3ccccc3n2)CCO1 (centres undefined) | -10.68
51 | O=C(CC1CCCC1)N1CCOC(c2nc(-c3ncccn3)no2)C1 (centres undefined) | 12.79
52 | COc1cccc(-c2cc(C(=O)N3N=C(C)CC3(O)C(F)F)[nH]n2)c1 (centres undefined) | 21.19

Row | Compound | Percent Effect [%]
53 | COc1cccc2c1OCC(Cc1ccc(N)nc1C)C2 (centres undefined) | 28.19
54 | Cc1cc(NCCNS(C)(=O)=O)nc2cc3c(cc12)CCC3 | -25.91
55 | Cc1cnc(-c2nc(O)c3c(n2)CN(C(=O)CC2CCCC2)CC3)cn1 | 2.725
56 | CC(=O)N(Cc1noc(C2CC2)n1)C1CCN(CC2CCOCC2)C1 (centres undefined) | -29.12
57 | Cc1csc(N2CCN(C(=O)c3c(C)oc(C)c3C)CC2)n1 | 16.26
58 | O=S(=O)(Nc1cnc(N2CCCC2)nc1)c1ccc(F)cc1F | -10.3
59 | Cc1ccc2cc(C(=O)N3CCCN(C)CC3)ccc2n1 | -5.453
60 | COC(=O)CNC(=O)C1CCN(S(C)(=O)=O)CC1 | -1.242
61 | Cc1nccn1-c1ccc(C(=O)NCC(F)(F)F)nn1 | 18.88
62 | COc1ccc(-c2nc(CN3CC(n4cccn4)C3)no2)cc1 | 15.06
63 | O=C(CSC1CCc2ccccc2NC1=O)NC1CC1 (centres undefined) | -0.1015
64 | O=C(NC[C@]1(O)CCN(Cc2ccccc2F)C[C@H]1O)c1c[nH]cn1 | -15.39
65 | Cc1noc(C)c1CN1CCC(c2nnc(Cn3cccn3)n2C)CC1 | 16.69
66 | CS(=O)(=O)N[C@H]1CCO[C@]2(CCN(C(=O)c3ccccn3)C2)C1.O=C(O)C(F)(F)F | 4.539
67 | O=C(c1cccc(-n2cnnc2)c1)N1C[C@@H](O)[C@H](N2CCOCC2)C1 | 40.33
68 | CCn1cc(S(=O)(=O)NCC2(N3CCOCC3)CCCCC2)c(C)n1 | -12.17
69 | Cc1nc(CN2CC(CO)Oc3ccccc32)sc1C (centres undefined) | 83.41
70 | COC(=O)N1CC2(CCNCC2)c2cc(Cl)ccc21.Cl | 26.9
71 | Cc1noc(C)c1CNC(=O)NCCC(=O)N1CCCc2ccccc21 | -5.48
72 | COc1cc(CNCc2c(C)nn(CC(C)C)c2N(C)C)ccn1 | -17.24
73 | CCc1nnc(Nc2cc(C)nc(C3CCN(c4ccncn4)C3)n2)s1 (centres undefined) | -19.2
74 | Cn1ccc(-c2cc(C(=O)N3CCC(C(N)=O)CC3)c3ccccn23)n1 | 11.2
75 | CC(NC(=O)NCCCn1cccn1)c1ccccn1 (centres undefined) | -6.373
76 | CC(C)N(C(=O)CCc1ccco1)C1CCOCC1 | 2.754
77 | Cc1cc(C(C)(O)CNC(=O)OC(C)(C)C)c(C)o1 (centres undefined) | 14.94
78 | Cc1noc(C2(C)CCN(C(=O)C(C)C)CC2)n1 | -18.49

Row | Compound | Percent Effect [%]
79 | COc1ccc(CNC(C)c2ccc(Cl)c(Cl)c2)c(OC)c1OC (centres undefined) | 81.35
80 | Cn1ncc2c1NC(=O)CC2c1cc(Cl)ccc1F (centres undefined) | 13.85
81 | Cc1noc(NC(=O)c2ccc(Br)s2)n1 | 105.7
82 | N#Cc1ccc(N2CCC3(CCC(=O)N3CCN3CCCC3)CC2)nc1.O=C(O)C(F)(F)F.O=C(O)C(F)(F)F | 3.156
83 | CNC(=O)C1CCN(C(=O)NCc2ccc(-c3ccn[nH]3)cc2)CC1 | -24.99
84 | Cc1cc2cccc(NC(=O)N3CCC(N4CCSCC4)CC3)c2o1 | 26.32
85 | Cc1cc(NC(=O)CN2CCN(C3CCCC3)C(=O)C2)nn1C | 12.31
86 | Cc1c(OCC(=O)NCc2ccccc2)c(=O)ccn1C | 2.776
87 | CCCN(CC1CC1)C(=O)Nc1ccc(N2CCSCC2)cc1C | 108.2
88 | O=c1n(Cc2ccc(F)cc2)nc2ncccn12 | -16.62
89 | CSCC(CCO)Nc1nc(C(F)F)nc2ccccc12 (centres undefined) | 41.07
90 | O=S(=O)(Nc1cnc(N2CCCC2)nc1)c1ccc(OC(F)(F)F)cc1 | 94.98
91 | O=C(CSC1CCCC1)N1CCN(C(=O)C2CC2c2cccs2)CC1 (centres undefined) | 19.24
92 | COC(=O)COn1c(SC)nc2ccccc2c1=O | 75.88
93 | CCc1ncc(CN2C[C@@H]3C[C@@H](O)CN3C[C@@H]2Cc2ccccc2)cn1 | 42.85
94 | CNC(=O)Nc1cnc2cc(Cl)ccc2c1O | -22.82
95 | Cc1ccc(NC(=O)CS(=O)(=O)NC2CCC(C)CC2)nc1 (centres undefined) | 59.09
96 | CC1CCC(NS(=O)(=O)CC(=O)NC2(C(N)=O)CCCC2)CC1 (centres undefined) | -11.11
97 | COc1cccc(NC(=O)CN2CCN(S(C)(=O)=O)CC2)c1 | 13.93
98 | CCc1c(C)nc(SCc2ccccn2)[nH]c1=O | 11.8
99 | Cc1cnn(CCNCc2ccc(OCc3csc(C)n3)cc2)c1 | 22
100 | Cc1nccc(-c2cccc(NCC(=O)N3CCOCC3)c2)n1 | 9.914
101 | O=C(NCCNc1ncccn1)C1CCN(C(=O)NC2CC2)CC1 | -5.946
102 | FC(F)c1nnc2ccc(N3CCC4(CCOC4)C3)nn12 (centres undefined) | 23.66
103 | CC(C)C[C@@H]1N[C@H](C(=O)NC(C)C)Cc2c[nH]c3cccc1c23 | 22.96
104 | COC(=O)CCc1c(C)nn(-c2nc(C)cc(=O)[nH]2)c1C | 23.13
